Shiga inhibitor = Shiga toxin inhibition | Vero cells, Shiga toxin protein synthesis inhibition reporter | inhibition, % at 38.7 µM | hit rate 9.2% among 290,000 | AID 2315; in the data active = inhibition mostly above about 28%, no sharp cut-off; inactive = mostly below about 43%
Cycloheximide cs = affects cycloheximide protein synthesis inhibition readout, counter-screen. hit rate 12% among 300,000. cell reporter, cycloheximide protein synthesis inhibition counterscreen. max response, %; in the data active = max response mostly above about 13%, no sharp cut-off; inactive = mostly below about 14%; also: read at 38.3 µM for the half of the compounds with a filed dose
AMA1-RON2 inh = AMA1-RON2 (P. falciparum) interaction inhibition | AlphaScreen AMA1-biotinylated RON2 peptide binding | Potency, µM (titrated, usually from 58.2 µM), hits mostly inhibitors | hit rate 0.2% among 360,000 | AID 720542; also: nearly all actives have a fitted effect of over 45% in size
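AMA1 (3D7) with his tag at 25 nM final met compounds first, then biotinylated RON2 peptide at 25 nM; detection used donor plus acceptor beads, 10 µg/mL apiece, read by AlphaScreen after 30 min at room temperature.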
Pf growth 48h = P. falciparum growth inhibition at 48 hours (one generation). P. falciparum luciferase growth in erythrocytes, 48 h. Potency, µM (top dose mostly 28.7 µM), actives largely listed as inhibitors. hit rate 5.9% among 310,000. AID 504832
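Cell-based growth assay: transgenic P. falciparum expressing firefly luciferase, cultured in red cells within RPMI 1640 containing 0.5% w/v Albumax, 24 mM bicarbonate and gentamycin. A drop in luciferase activity indicates inhibition.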
Pf growth 96h = inhibits malaria parasite growth, 96 h. P. falciparum luciferase reporter growth, 96 h. Potency, µM (highest dose often 28.7 µM), hits mostly inhibitors. hit rate 6.9% among 320,000. AID 504834
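Parasite growth measured via integrated firefly luciferase reporter in P. falciparum. Infected erythrocytes at 2% hematocrit, 0.05% parasitemia final were treated 96 hours at 37 C under 5% CO2, and luminescence was read.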
HCV inhibitor = HCV inhibition; Huh7.5.1 HCVcc-Cre infection, luciferase reporter, 44 h; Potency, µM (doses to about 41.8 µM), usual class: inhibitors; hit rate 3.4% among 340,000
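After 44 h co-culture of compound, cells and HCVcc-Cre (~0.5 moi), substrate is added for 15 min at room temperature and luciferase measured over 15 sec. Cells were seeded at 1,000/well and pre-cultured 4 h.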
Of the large screens only hits and unclear results are named; the others gave an inactive call; ! = a repeat was not active. The list is not random: actives were taken first. Their share in the collection is about 21%. Unless noted, calls follow the shape of the dose curve; as a rule, active = well fitted curve in the direction sought with a large enough effect; inconclusive = small, poorly fitted or top-dose-only effect, or another doubt; inactive = no such curve, though single readings can be large; an effect the other way counts as inactive or inconclusive.

COC(=O)CN1C(=O)N/C(=C/c2ccc(C)o2)C1=O	Pf growth 96h 10µM
O=C(N/N=C/c1cccnc1)c1ccccc1OCc1ccc(Cl)cc1	Pf growth 48h inconclusive (no result: AMA1-RON2 inh, HCV inhibitor)
Nc1c(C(=O)CSc2nc(-c3ccccc3)cs2)c(=O)[nH]c(=O)n1C1CC1	HCV inhibitor inconclusive (no result: Shiga inhibitor, Cycloheximide cs)
COc1cc(OC)cc(C(=O)NC(=S)Nc2ccc(Cl)c(C(=O)O)c2)c1	none
C=CCNc1ncnc2c1ncn2[C@H]1CN(Cc2cccc3ccccc23)C[C@@H](CO)O1	none (no result: Shiga inhibitor, Cycloheximide cs, Pf growth 48h, Pf growth 96h, HCV inhibitor)
NS(=O)(=O)c1ccc(NC(=O)CSc2nnc3n2CCCCC3)cc1	none (no result: Shiga inhibitor, Cycloheximide cs, Pf growth 48h, Pf growth 96h)
COCCN(CCOC)c1nc(-c2ccc(C)cc2)nc2ccccc12	Shiga inhibitor 73.0, Cycloheximide cs 12.8, Pf growth 96h inconclusive
CCCCCOP(=O)(c1ccccc1)c1ccccc1	Pf growth 48h 12µM, Pf growth 96h 9.3µM
O=C(Cn1ncc2c([nH]c3ccccc32)c1=O)NCCc1ccccc1	none
Cc1cccc(S(=O)(=O)c2c(N)n(Cc3ccco3)c3nc4ccccc4nc23)c1	Pf growth 48h 8.3µM
CC(CCCC(C)(C)O)CC1C2=C(CCCC2=O)OC2=C1C(=O)CCC2 (stereo unspecified)	none
CC(=O)Nc1ccc(NC(=O)c2cc(-c3cc(C)cc(C)c3O)n[nH]2)cc1	Cycloheximide cs 23, Pf growth 48h 12µM, Pf growth 96h inconclusive, HCV inhibitor 8.9µM
O=C(O)c1cccc(NC(=O)c2ccc(Cl)c(S(=O)(=O)N3CCCCCC3)c2)c1	Shiga inhibitor 101, Cycloheximide cs 50, Pf growth 96h inconclusive
CCCC[n+]1ccn(-c2nc3ccccc3nc2[N-]S(=O)(=O)c2ccc(C)cc2)c1	none (no result: Pf growth 48h)
Cc1cc(C(=O)N2CCCC(N3CCN(c4cccc(Cl)c4)CC3)C2)nn1C (stereo unspecified)	Cycloheximide cs 18.9
N#C/C(=C\c1ccc(N2CCCCC2)o1)C(=O)Nc1cccc(Br)c1	Shiga inhibitor 106, Cycloheximide cs 58
O=C(CN1CCN(c2ccc(F)cc2)CC1)N1N=CCC1c1ccccc1 (stereo unspecified)	Pf growth 96h inconclusive, HCV inhibitor 11µM
CC(=O)c1c(C)[nH]c(C(=O)CSc2nnc(-c3ccc(Cl)cc3)n2CC2CCCO2)c1C (stereo unspecified)	Pf growth 96h 5.9µM, HCV inhibitor inconclusive (no result: Pf growth 48h)
CC(=O)NS(=O)(=O)c1ccc(NC(=O)/C=C/c2ccc(C)o2)cc1	Pf growth 96h 4.7µM
COc1cc2c(cc1NC(=O)C1CCCO1)oc1ccccc12 (stereo unspecified)	Shiga inhibitor 134, Cycloheximide cs 50, HCV inhibitor 7.9µM (no result: Pf growth 96h)
CC(C)C[C@H]1CN=C(Nc2ccccc2)N1CC1CCC(C(C)(C)C)CC1 (stereo partly specified)	Pf growth 48h 8.3µM, Pf growth 96h 7.4µM, HCV inhibitor 11µM (no result: Shiga inhibitor, Cycloheximide cs)
CCOc1ccc(NS(=O)(=O)c2cccc(C(=O)N3CCN(C/C=C/c4ccccc4)CC3)c2)cc1	HCV inhibitor inconclusive (no result: Shiga inhibitor, Cycloheximide cs, Pf growth 48h, Pf growth 96h)
O=C(Nc1scc(-c2ccccc2)c1C(=O)O)c1ccccc1F	Cycloheximide cs 21.8
COc1ccc(-c2csc(C)n2)cc1	Shiga inhibitor 56.0, Cycloheximide cs 30.7, Pf growth 96h inconclusive
Cc1cc(C)c[n+](CC(=O)c2ccc(C)c([N+](=O)[O-])c2)c1	Pf growth 96h inconclusive
O=C(NCCc1ccccn1)/C(=C/c1ccco1)NC(=O)c1ccccc1	Shiga inhibitor 49, Cycloheximide cs 33
C=CCOC(=O)C1=C[C@H](c2ccc(Br)cc2)C[C@H](OCc2ccc(CO)cc2)O1	none (no result: Shiga inhibitor, Cycloheximide cs, Pf growth 48h, Pf growth 96h)
CCOc1ccc(NC(=O)CN(C)C(=O)CCCc2nc3ccccc3c(=O)[nH]2)cc1OCC	none (no result: Shiga inhibitor, Cycloheximide cs)
Cn1nnc(NC(=S)NC(=O)c2cc3ccccc3o2)n1	Cycloheximide cs 10.7, Pf growth 96h inconclusive
COC(=O)c1ccccc1NC(=O)COC(=O)c1cccnc1	none
CC(C)c1nc(-c2ccc([N+](=O)[O-])cc2)cs1	Shiga inhibitor 56, Cycloheximide cs 39
O=C(CCC(=O)Nc1ccc(Br)cc1)N/N=C/c1ccccc1O	Cycloheximide cs 21, Pf growth 48h inconclusive, Pf growth 96h inconclusive, HCV inhibitor inconclusive
COC(=O)c1ccc(-c2ccc(/C=N/N3C(=O)C4C5C=CC(C6CC56)C4C3=O)o2)cc1 (stereo unspecified)	Shiga inhibitor 132, Cycloheximide cs 75, HCV inhibitor inconclusive
Cc1cc(C)n(CCO)c(=O)n1	Pf growth 96h 2.3µM
CN1CCN(C(=O)CN(C)S(=O)(=O)c2cc(Cl)ccc2Cl)CC1	none
COc1ccccc1Nc1nccc(N(C)C)c1C#N	Pf growth 96h inconclusive
CN1CCN(CCCc2c3c(cc4c2CCC4)CCC3)CC1	HCV inhibitor inconclusive
CCOc1ccccc1NC(=O)C1CCN(S(=O)(=O)c2ccc(OC)c(OC)c2)CC1	Pf growth 96h 6.6µM
Cn1c(CNC(=O)C2CCCCC2)cc2ccccc21	none (no result: Shiga inhibitor)
COC(=O)C1=C[C@@H](C(=O)OC)[C@@H]2C3=C(C(=O)[C@@]2(C)NC(=O)c2ccccc2)[C@H](C)[C@@H]2C(=O)N(c4ccccc4)C(=O)[C@@H]2[C@@H]3C1	none (no result: AMA1-RON2 inh, Pf growth 48h, Pf growth 96h, HCV inhibitor)
CC1=CC(C)=Nc2ccc(C)cc2N1	Shiga inhibitor 94!, Cycloheximide cs 27
COc1ccc(Nc2nc3ccccc3c(=O)[nH]2)cc1	Pf growth 48h 2.08µM, Pf growth 96h 4.65µM
CCOC(=O)C1(CCc2ccccc2)CCN(C(=O)CCc2cnn(C)c2)CC1	Pf growth 96h inconclusive
CCc1noc(C)c1C(=O)Nc1ncc(C)s1	Shiga inhibitor 41.2, Cycloheximide cs 18.6
Cc1cc(=S)cc(C)n1CCO	none
Nc1nnc(SCC(=O)NC2CCCCC2)n1-c1ccccc1	Pf growth 96h 8.28µM
CCCN(CCC)c1nc(-c2ccccn2)nc2ccccc12	Pf growth 48h 0.828µM, Pf growth 96h 0.329µM, HCV inhibitor inconclusive
CCC(=O)Nc1cccc(-c2nc3ccccc3o2)c1	Cycloheximide cs 16, HCV inhibitor inconclusive (no result: Pf growth 96h)

Source: PubChem BioAssay
